# Compounds with a hit are over-represented: about 5.4% of the library has one in this group of screens.
# p53 reactivation = qHTS assay for re-activators of p53 using a Luc reporter. Potency, µM (top dose mostly 92.2 µM), without a hit: at the highest dose activity change, positive = activation, usual class: activators. H1299 p53-A138V BP100-luciferase reporter, luminescence, 24 h. 320,000 compounds, 0.063% hits. AID 504706, 2011; further: potency means the concentration at half of the fitted maximal effect; % of control where 0% means no effect; nearly all actives have a fitted effect of over 45% in size
#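 p53-null H1299 cells stably carrying temperature-sensitive p53-A138V and a BP100-luciferase reporter were pinned with compounds (4-point, 1:5 series) and held 24 hrs at 37 deg C. Luminescence was read 10 min after detection reagent.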
# CtBP-E1A blk = qHTS Assay for Inhibitors of the CtBP/E1A Interaction | CtBP / adenovirus E1A interaction (AlphaScreen) | activity change, % (test concentration not listed) | AID 651724, 2012 | AlphaScreen GST-E1A/His-CtBP binding, 1536-well; hits give low values | 340,000 compounds, 0.49% hits; in the data active means activity change below about -65%; inconclusive means mostly about -30% to -63%; further: on the % scale 0 is the no-effect control and ±100 the full control effect
#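 Protein mix (5X: 125 nM each GST-E1A, His-CtBP) was incubated with pinned compound 2 h at 37 deg C in dark, in 50 mM Tris pH 8.0 buffer with 300 mM NaCl. Glutathione donor and nickel acceptor beads followed; AlphaScreen signal read after 1 h.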
# RORg inh = qHTS for inhibitors of ROR gamma transcriptional activity | Nuclear receptor ROR-gamma (Mus musculus), P51450 | Drosophila S2 Gal4-RORgamma UAS-luciferase reporter, 20 h | Potency, µM (series often up to 53.6 µM), for inactives: top-dose activity change, negative = inhibition, hits mostly inhibitors | 310,000 compounds, 5.4% hits | AID 2551, 2010; further: potency means the concentration at half of the fitted maximal effect; on the % scale 0 is the no-effect control and ±100 the full control effect; nearly all actives have a fitted effect of over 60% in size
#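 A Gal4/UAS one-hybrid system in insect cells: metallothionein-promoter Gal4–ROR gamma fusion plus Photinus luciferase reporter. Copper sulfate 700 uM final, 20 hr ambient incubation, luminescent detection after 10 min with reagent.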
# Six1-Eya2 blk = qHTS Assay for Inhibitors of the Six1/Eya2 Interaction. 360,000 compounds, 0.56% hits. activity change, % (concentration not given with the values). Homeobox protein SIX1 (Homo sapiens) + Protein phosphatase EYA2 (Homo sapiens), …. AID 651725, 2012. AlphaScreen GST-Six1/His-Eya2 binding, biochemical; hits give low values; in the data active means activity change below about -65%; inconclusive means mostly about -30% to -63%; further: on the % scale 0 is the no-effect control and ±100 the full control effect
# Target sequence (O00167 whole entry, looked up): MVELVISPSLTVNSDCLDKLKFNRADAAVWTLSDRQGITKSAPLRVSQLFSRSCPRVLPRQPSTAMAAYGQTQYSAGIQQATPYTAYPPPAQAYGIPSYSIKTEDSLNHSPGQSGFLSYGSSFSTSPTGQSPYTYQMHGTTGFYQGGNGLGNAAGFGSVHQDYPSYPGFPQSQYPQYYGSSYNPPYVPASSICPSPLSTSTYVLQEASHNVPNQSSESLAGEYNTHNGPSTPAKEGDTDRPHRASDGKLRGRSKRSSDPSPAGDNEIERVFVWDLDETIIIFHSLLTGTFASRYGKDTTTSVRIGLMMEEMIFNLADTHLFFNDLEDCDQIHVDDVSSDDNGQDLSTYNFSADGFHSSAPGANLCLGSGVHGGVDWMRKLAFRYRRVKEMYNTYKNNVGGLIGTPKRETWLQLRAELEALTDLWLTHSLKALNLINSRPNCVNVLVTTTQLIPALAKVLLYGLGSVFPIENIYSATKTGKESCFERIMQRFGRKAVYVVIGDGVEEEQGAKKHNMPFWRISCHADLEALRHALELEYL
# Target sequence (Q15475 whole entry, looked up): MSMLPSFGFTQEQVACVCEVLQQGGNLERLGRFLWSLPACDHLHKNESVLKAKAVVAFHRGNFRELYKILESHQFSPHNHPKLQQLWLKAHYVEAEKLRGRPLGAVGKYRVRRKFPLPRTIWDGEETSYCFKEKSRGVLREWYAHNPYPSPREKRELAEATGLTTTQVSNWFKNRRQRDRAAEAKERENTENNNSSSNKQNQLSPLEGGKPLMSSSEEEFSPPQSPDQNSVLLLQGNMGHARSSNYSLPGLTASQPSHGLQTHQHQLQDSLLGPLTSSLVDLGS
#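 AlphaScreen luminescence read after one hour at 37 °C in darkness. Pin-transferred compounds met GST-Six1 and His-Eya2 protein (5X stock 250 nM/500 nM) plus glutathione donor and Ni-chelate acceptor beads (5X, 50 ug/mL).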
# VP16 counter = VP16 counterscreen qHTS for inhibitors of ROR gamma transcriptional activity; Drosophila S2 Gal4-VP16 UAS-luciferase, luminescence, 20 h; Potency, µM (series often up to 53.6 µM), without a hit: at the top dose activity, negative = inhibition, actives largely listed as inhibitors; 310,000 compounds, 3.5% hits;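 further: Gal4-VP16 expression switched on by copper sulfate through the metallothionein promoter; potency means the concentration at half of the fitted maximal effect; on the % scale 0 is the no-effect control and ±100 the full control effect; nearly all actives have a fitted effect of over 50% in size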
# The depositor's hits bear a star; ? = inconclusive; / = no result given; [ ] = remark or other dose. Unless noted, the call rests on the fitted dose curve; in most records, active means well fitted curve in the direction sought with a large enough effect; inconclusive means small, poorly fitted or top-dose-only effect, or another doubt; inactive means no such curve, though single readings can be large; an effect the other way counts as inactive or inconclusive.
SMILES,p53 reactivation,CtBP-E1A blk,RORg inh,Six1-Eya2 blk,VP16 counter
COCCCCCCCCCCCC(=O)O,/,/,-9%,/,-1%
COC(=O)c1ccc(NC(=O)c2cc(-c3ccncc3)nc3ccccc23)cc1,2%,0,/,-3,/
COc1cccc(C2CC(c3cccs3)=NN2C(=S)Nc2ccccc2)c1OC (configuration not stated),14%,-18,8.9µM*,-26,2%
CC(=O)N(Cc1ccccc1C)c1cccc(C)c1C,-3%,-1,-6%,0,3%
O=C(Nc1ccc(Br)cc1F)c1ccc2c(c1)OCCO2,?,13,7.9µM*,13,?
O=C(N[C@H]1CC[C@H](CCNC(=O)C2CC2)O[C@@H]1CO)c1ccccn1,/,-2,/,-7,/
CC(C)C[C@H](NC(=O)c1nc[nH]c1C(=O)NC(c1ccccc1)c1ccccc1)C(=O)OC(C)(C)C,2%,-15,0.71µM*,-20,3.5µM*
COc1ccc(CC(=O)NNC(=O)COc2ccc(Br)cc2C)cc1OC,-13%,-2,0%,7,-2%
S=c1[nH]cnc2scc(-c3ccc(Cl)cc3)c12,-2%,1,0.45µM*,0,1µM*
O=C(CCC(=O)c1ccc(F)cc1)OCc1nnc(-c2ccc([N+](=O)[O-])cc2)o1,-4%,-4,/,-8,/
CCN(CC)c1c([N+](=O)[O-])c(=O)n(C)c2ccccc12,-6%,-19,1%,-13,-3%
COc1cccc(-c2c(C(=O)N/N=C/c3cccs3)nnn2-c2nonc2N)c1,-5%,-8,7.1µM*,-4,10µM*
CCNC(=S)N(Cc1ccccc1)Cc1nc2ccccc2c(=O)[nH]1,1%,8,6.3µM*,1,7.1µM*
CCCCCn1c(C(Cc2ccccc2)NC(=O)COC)nc2ccccc21 (configuration not stated),0%,-15,32µM*,0,?
Cc1ccc(C)c(OCc2cc(C(=O)N3CCc4sccc4C3)no2)c1,?,-3,2µM*,4,?
Oc1c(Br)cc(Br)cc1C=Nc1cccc2ncccc12,/,/,/,-15,/
Fc1ccc(NC(=S)NN=C2CCCCCC2)cc1,?,-11,4.5µM*,-4,18µM*
Cc1cc([N+](=O)[O-])nn1Cc1ccc(C(=O)N/N=C/c2ccc(O)cc2O)cc1,?,?,?,-89*,-9%
Cc1ccc(CSCC(=O)N(C)CC(=O)Nc2ccccc2C(F)(F)F)cc1,-6%,-5,/,-13,/
O=C(c1cc(-c2ccc3c(c2)OCO3)on1)N1CCN(c2ccccc2)CC1,?,-15,30%,-15,1%
COc1ccc(CCNC(=S)Nc2ccc(C(C)C)cc2)cc1,0%,/,2.5µM*,-15,?
O=C(O)COc1ccccc1/C=N/NC(=O)c1cccc(S(=O)(=O)Nc2cccc(Cl)c2)c1,0%,-71*,-1%,?,10%
COc1ccc(CCNC(=S)Nc2cc(C)cc(C)c2)cc1,-4%,-1,7.1µM*,-15,13µM*
CCOC(=O)CSc1nc2c(sc3ccc([N+](=O)[O-])cc32)c(=O)n1Cc1ccco1,-8%,-14,8.9µM*,-21,5.6µM*
COc1ccc(NC(=O)/C(C#N)=C/c2ccc(Sc3nncn3C)c([N+](=O)[O-])c2)cc1,10%,-16,-40%,-1,22µM*
SMILES,p53 reactivation,CtBP-E1A blk,RORg inh,Six1-Eya2 blk,VP16 counter
Cc1ccc(-c2nc(C(Cl)Cl)c3ccccc3n2)cc1,27%,-2,?,-2,8.9µM*
CCN(CC)c1nc(-c2ccccn2)nc(-c2ccccc2)c1C#N,-2%,-1,1µM*,5,5µM*
O=c1c2ccccc2[nH]c(=S)n1CCN1CCCCC1,16%,-2,-16%,-13,-5%
CN(C)Cc1ccccc1-c1cncnc1NCc1cccs1,/,/,1%,/,0%
C/C(=N\NC(=O)c1ccncc1)c1cc2ccccc2oc1=O,-5%,-5,7.9µM*,-80*,13µM*
NS(=O)(=O)c1ccc(N2C(=O)CCCC2=O)cc1,/,18,/,-4,/
Cc1cc(/C=N/NC(=O)C(O)(c2ccccc2)c2ccccc2)c(C)n1-c1ccccc1,-10%,/,11µM*,-9,?
CCC(=O)Nc1nnc(-c2ccc(Cl)s2)o1,-1%,/,7.1µM*,2,13µM*
O=C(O)c1ccc(NS(=O)(=O)c2cccc(C(=O)Nc3cccc(C(=O)O)c3)c2)cc1,-1%,/,-1%,-6,-5%
O=c1[nH][nH]c(=O)c(Cl)c1Cl,/,-22,/,11,/
Cn1cc(Cl)c(-c2n[nH]c(=S)n2-c2ccccc2)n1,1%,-1,-40%,-4,-6%
Cc1nnc2sc(SCC(=O)Nc3cccc(Cl)c3)nn2c1=O,0%,-93*,-23%,?,-7%
Cc1cc(NC(=O)Cc2ccccc2[N+](=O)[O-])no1,-2%,/,24%,-1,-6%
COc1cccc2c1C(=O)CC(c1ccccc1)O2 (configuration not stated),/,/,20%,/,26%
CCOC(=O)CC1(C)NC(C(=O)O)C(C)(C)S1 (configuration not stated),/,?,/,-9,/
Cn1c(NN)nc2ccccc2c1=O,5%,1,?,-4,26%
S=C(Nc1ccc(Cl)c(Cl)c1)N1CCN(c2ccccn2)CC1,/,-1,-28%[1.91 µM],-13,-9%
CSc1nc2ccc(NC(=O)c3ccccn3)cc2s1,6%,-4,?,5,?
CCN(CC)CCn1c(=S)[nH]c2ccc(Br)cc2c1=O,6%,-8,11µM*,-2,13µM*
O=[N+]([O-])c1c(NCCCO)cc(Sc2nc3ccccc3s2)c2nonc12,-10%,0,16%,?,1%
COc1ccc(NC(=O)C/C(C)=N/NC(=O)c2cccs2)c([N+](=O)[O-])c1,24%,-22,20µM*,-20,18µM*
N#CCCN(CCN1CCCC1)S(=O)(=O)c1ccc(-c2ccc([N+](=O)[O-])cc2)cc1,-4%,-21,0%,-1,3%
O=c1c2ccccc2[nH]c(=S)n1CCCN1CCN(c2ccccc2)CC1,7%,0,7.9µM*,3,10µM*
